The source of these data is PubChem BioAssay (NCATS).

Inconclusive results are not listed. Active and inactive are the calls of the source. Calls come from the whole dose curve; as a rule, active = well fitted curve in the direction sought with a large enough effect; inconclusive = small, poorly fitted or top-dose-only effect, or another doubt; inactive = no such curve, though single readings can be large; an effect the other way counts as inactive or inconclusive.

Assay [1] is described as follows: Quantitative High-Throughput drug screen in 47 multiple myeloma cell lines against the NCATS MIPE library collection: Karpas25_ECACC cell viability assay (AID 1918968; note: nearly all actives have a fitted effect of over 35% in size). In a few lines: (§1)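 Myeloma cells (500 per well) were exposed to MIPE 4.0 compounds by pin transfer and incubated 48 hours at 37C, 5% CO2. Viability was read as ATP by CellTiter-Glo luminescence, normalised to DMSO (100%) and media-only (0%) wells.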

Assay [2] can be described thus: Quantitative High-Throughput drug screen in 47 multiple myeloma cell lines against the NCATS MIPE library collection: KMS27_JCRB cell viability assay (AID 1918970). Note: nearly all actives have a fitted effect of over 30% in size. The note with it: KMS27 myeloma cells, CellTiter-Glo ATP viability, 48 h; viability (% of DMSO): at 45.8 µM (top of the series). The essentials: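 Luminescent ATP read-out (CellTiter-Glo, 5 min at room temperature) after 48 h compound exposure of 500 KMS27_JCRB cells per well; DMSO wells define full viability and media-only wells zero.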

Assay [3] can be described thus: Quantitative High-Throughput drug screen in 47 multiple myeloma cell lines against the NCATS MIPE library collection: KMS12PE_JCRB cell viability assay (AID 1918972). Note: nearly all actives have a fitted effect of over 30% in size. In a few lines: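 Luminescent ATP measurement with CellTiter-Glo gives viability, scaled between DMSO-only wells (100%) and media-only wells (0%). Cells, 500 per well, faced library compounds for 48 hours at 37C.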

Assay [4] in a line: Quantitative High-Throughput drug screen in 47 multiple myeloma cell lines against the NCATS MIPE library collection: KMS20_JCRB cell viability assay (AID 1918973). Note: nearly all actives have a fitted effect of over 45% in size. The essentials:
as §1

The nature of assay [5]: Quantitative High-Throughput drug screen in 47 multiple myeloma cell lines against the NCATS MIPE library collection: KMS21BM_JCRB cell viability assay (AID 1918974). The note with it: ATP luminescence, 48 h; viability: at 45.8 µM (top of the series). The essentials:
as §1

Assay [6] in a line: Quantitative High-Throughput drug screen in 47 multiple myeloma cell lines against the NCATS MIPE library collection: NCIH929_DSMZ cell viability assay (AID 1918978). Note: nearly all actives have a fitted effect of over 35% in size. The essentials:
(§2)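 qHTS format: cells plated (500/well), pin-dosed with MIPE 4.0 compounds, kept 48 h at 37 °C. Readout was CellTiter-Glo luminescence, median RLU.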

The nature of assay [7]: Quantitative High-Throughput drug screen in 47 multiple myeloma cell lines against the NCATS MIPE library collection: KMS26_JCRB cell viability assay (AID 1918975). Note: nearly all actives have a fitted effect of over 45% in size. The essentials: (§3)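 CellTiter-Glo luminescence (ATP) after 48 h compound exposure, 37C/5% CO2; 500 cells/well; MIPE 4.0 approved/investigational drugs pinned in; DMSO = 100%, media only = 0% viability.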
The nature of assay [8]: Quantitative High-Throughput drug screen in 47 multiple myeloma cell lines against the NCATS MIPE library collection: MOLP8_DSMZ cell viability assay (AID 1918977). Note: nearly all actives have a fitted effect of over 45% in size. In a few lines:
as §2

A short description of assay [9]: Quantitative High-Throughput drug screen in 47 multiple myeloma cell lines against the NCATS MIPE library collection: MMM1_PLB cell viability assay (AID 1918976). Note: nearly all actives have a fitted effect of over 35% in size. The essentials:
as §2

The nature of assay [10]: Quantitative High-Throughput drug screen in 47 multiple myeloma cell lines against the NCATS MIPE library collection: KMS12BM_JCRB cell viability assay (AID 1918971). Note: nearly all actives have a fitted effect of over 35% in size. In a few lines: as §3
Potency is the fitted concentration of half-maximal effect.

On to `c1cc(OCCN2CCCCC2)cc(-c2n[nH]c3ccc(-c4ncn[nH]4)cc23)c1`, for which the Potency in assay [1] was 14.8 µM (active); in assay [2] it was 18.7 µM (active); in assay [3] it was 23.5 µM (active); in assay [4], 18.7 µM (active); in [5], 3.72 µM (active); in assay [6] it was 8.33 µM (active).
As to `Cc1cn([C@@H]2C[C@@H](O)[C@H](CO)O2)c(=O)[nH]c1=O`, the Potency result in assay [1], in assay [2], in [3], in assay [7], in [8] and in assay [6] was “inactive” in each case.
With `CN(C)CCOc1ccc(C(=C(CCCl)c2ccccc2)c2ccccc2)cc1`, the Potency result in assay [1], in [2], in assay [3] and in assay [6] was “inactive” in each case. The figures for the Potency in [9] and in [8] were 23.5 µM (active) and 18.7 µM (active), respectively.
For `CC(C)Oc1cc(Nc2nc(N[C@@H](C)c3ccc(F)cn3)ncc2Cl)[nH]n1`, the Potency in [1] was 10.5 µM (active); in [2] it was 20.9 µM (active); in [3] it was 23.5 µM (active); in [5], 5.26 µM (active); in [6], 5.26 µM (active).
As for `Cc1cnc(CNC(=O)c2c(=O)c3ccc(N4CCCN(C)CC4)nc3n3c2sc2ccccc23)cn1`, the Potency entry in assay [1] and in [2] was “inactive” each time. The Potency is 0.323 µM (active) in assay [10], 12.9 µM (active) in assay [7], 9.11 µM (active) in assay [9] and 9.11 µM (active) in [8].
For the molecule `CC=C1C2C=C(C)CC1(N)c1ccc(=O)[nH]c1C2` (stereo not drawn), the Potency entry in assay [1], in assay [2], in [3], in [7], in assay [8] and in [6] was “inactive” in each case.
With `CCOC(=O)c1c(CSc2ccccc2)n(C)c2cc(Br)c(O)c(CN(C)C)c12`, the Potency in [1] was 16.6 µM (active); in assay [2] it was 26.4 µM (active); in assay [10], 18.7 µM (active); in assay [7], 11.8 µM (active); in assay [9] it was 18.7 µM (active); in assay [8] it was 5.9 µM (active). For the same molecule, the Potency entry in assay [6] is “inactive”.
On to `Cc1ccc(NC(=O)c2cccc(N(C)C)c2)cc1NC(=O)c1ccc(O)cc1`, for which the Potency in [1] was 0.118 µM (active); in [2] it was 1.05 µM (active); in [10], 7.43 µM (active); in assay [6], 0.118 µM (active).
`CC(C)C[C@H](NC(=O)c1cc2ccccc2s1)C(=O)N1CCN(C(=O)[C@H](CO)NS(=O)(=O)c2ccc(Cl)cc2Cl)CC1`: the Potency in assay [1] was 26.4 µM (active); in [10], 18.7 µM (active); in [9] it was 18.7 µM (active); in assay [6], 26.4 µM (active). For the same molecule, in assay [2], the Potency entry was “inactive”.
Regarding `CN1c2ccccc2C(=O)N2CCc3c([nH]c4ccccc34)C21` (stereo not drawn), the Potency in assay [1] is 23.5 µM (active). Besides, the Potency result in assay [2] and in assay [3] was “inactive” in each case.
As for `O=C1C(c2c(O)[nH]c3ccccc23)=Nc2ccccc21`, the Potency is 6.62 µM (active) in [1], 5.9 µM (active) in assay [10], 2.96 µM (active) in [7] and 2.09 µM (active) in assay [9]. Further, in assay [2], the Potency entry was “inactive”.
On to `O=c1[nH]c(=O)n([C@H]2C[C@@H](O)[C@@H](CO)O2)cc1C(F)(F)F`, for which the Potency in [1] is 10.5 µM (active); in [2], 7.43 µM (active); in [10], 8.33 µM (active); in assay [9], 3.32 µM (active); in assay [6], 10.5 µM (active).
As for `O=C1Nc2ccc(I)cc2C1=Cc1cc(Br)c(O)c(Br)c1`, the Potency was 14.8 µM (active) in [1], 10.5 µM (active) in [2], 16.6 µM (active) in assay [10] and 16.6 µM (active) in assay [7].
For the molecule `CN1CCc2c(n(Cc3ccc(C(=O)NO)cc3)c3ccccc23)C1`, the Potency in assay [1] was 16.6 µM (active); in assay [2], 0.743 µM (active); in assay [10] it was 18.7 µM (active); in [7] it was 14.8 µM (active); in [8] it was 18.7 µM (active).
On to `CC(=O)N1CCN(c2ccc(OCc3nn(C)c(C)c3-c3cccc4c(CCCOc5cc(C)c(Cl)c(C)c5)c(C(=O)O)n(Cc5cccnc5)c34)cc2)CC1`, for which the Potency in assay [1] is 3.32 µM (active); in assay [2], 8.33 µM (active); in assay [3] it was 18.7 µM (active); in assay [7], 18.7 µM (active); in assay [8] it was 20.9 µM (active); in [6] it was 2.96 µM (active).
Regarding `Oc1cc(O)cc(C=Cc2ccc(O)c(O)c2)c1`, the Potency is 7.43 µM (active) in [1]; 18.7 µM (active) in assay [2]; 18.7 µM (active) in assay [3]; 2.96 µM (active) in [4]; 23.5 µM (active) in assay [7]; 23.5 µM (active) in [9]. Also, the Potency in assay [8] was 18.7 µM (active); in assay [6], 6.62 µM (active).
For `COc1ccc2c(c1)c(C1=C(c3c[nH]c4ccccc34)C(=O)NC1=O)cn2CCCN(C)C`, the Potency in [1] is 20.9 µM (active); in assay [2], 18.7 µM (active); in assay [3] it was 16.6 µM (active); in assay [5] it was 0.469 µM (active); in assay [8] it was 14.8 µM (active); in assay [6] it was 23.5 µM (active).
In the case of `CCN(CCO)CCCOc1ccc2c(Nc3cc(CC(=O)Nc4cccc(F)c4)[nH]n3)ncnc2c1`, the Potency result in [1], in assay [4], in [8] and in [6] was “inactive” each time. Besides, the Potency in assay [2] was 0.0083 µM (active); in [10], 0.209 µM (active).
As to `O=C(O)c1ccc(O)c2ncc(N3CCOCC3)cc12`, the Potency in assay [1] was 18.7 µM (active); in assay [2], 23.5 µM (active); in assay [3], 26.4 µM (active). Further, in [7], the Potency entry was “inactive”.
Turning to `CNC1CCC(N(Cc2cccc(-c3ccncc3)c2)C(=O)c2sc3ccccc3c2Cl)CC1` (stereo not drawn), the Potency in assay [1] is 9.35 µM (active); in assay [10], 18.7 µM (active); in [3] it was 8.33 µM (active); in [4], 5.26 µM (active); in [7], 20.9 µM (active); in assay [9], 20.9 µM (active). The Potency was 16.6 µM (active) in assay [8] and 10.5 µM (active) in assay [6].
As for `COC(=O)Nc1ccc(-c2nc(N3CCOCC3)c3cnn(C4CCN(C(=O)OC)CC4)c3n2)cc1`, the Potency was 0.0187 µM (active) in assay [1]; 0.935 µM (active) in assay [10]; 1.66 µM (active) in assay [3]; 0.0526 µM (active) in assay [5]; 1.66 µM (active) in assay [7]; 1.48 µM (active) in assay [8]. Moreover, the Potency in assay [6] is 0.0372 µM (active).
